Hits are enriched below; roughly 4.7% of the tested compounds scored in any of these assays.
SKKanGAS inh – SKKanGAS growth inhibition. S. pyogenes SKKanGAS, kanamycin growth, BacTiter-Glo, 6 h. inhibition, % at 7.5 µM. 300,000 compounds, 1.3% hits. AID 1662;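 active = mean replicate score, as percent of positive control median, at least 50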;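 note: strain carries kanamycin resistance gene driven by streptokinase promoter and grows in 40 µg/ml kanamycin; loss of luminescence reflects streptokinase promoter inhibition or plain growth inhibition; 0% = median of DMSO wells and 100% = positive control at its reference dose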
TIM10 inh – inhibits growth of TIM10 yeast strain. S. cerevisiae TIM10 strain growth, BacTiter-Glo luminescence, 24 h. inhibition, % at 10 µM. 330,000 compounds, 1.4% hits;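 active = inhibition of 40% or more at the single tested concentration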;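 note: wild-type TIM10 isogenic control strain grown at permissive 25 °C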
PfHsp90 yeast 2 – inhibits growth of yeast expressing Plasmodium falciparum Hsp90; S. cerevisiae expressing PfHsp90, BacTiter-Glo ATP, 48 h; yeast lacking PDR1 and PDR3 efflux regulators; inhibition, % at 9.4 µM; 310,000 compounds, 0.32% hits; AID 504621;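 active = every replicate shows inhibition above about 80%, whatever the replicate mean, limit read from the data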;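 note: 0% = DMSO neutral controls and 100% = 20 µM radicicol positive controls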
tim10-1 inh – growth inhibitors of tim10-1 mutant yeast. S. cerevisiae tim10-1 ts strain growth, BacTiter-Glo, 24 h. inhibition, % at 20 µM. 330,000 compounds, 2.2% hits. AID 463190;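 active = inhibition of at least 40%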;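 note: mutant grown at 25 °C; 0% = DMSO wells with yeast and 100% = wells holding no yeast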
tim23-1 inh – tim23-1 yeast growth inhibition; S. cerevisiae tim23-1 growth, BacTiter-Glo luminescence, 24 h; inhibition, % at 20 µM; 330,000 compounds, 1.3% hits; AID 463212;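 active = growth inhibition of the mutant yeast at or above 50%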;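 note: temperature-sensitive mutant grown at 25 °C; plate controls were DMSO-treated mutant yeast for no effect and medium wells lacking yeast for full effect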
EBI2 block – antagonists of human EBI2 receptor | P32249 | AID 651636 | 360,000 compounds, 0.81% hits | inhibition, % at 5 µM | EBI2 beta-arrestin recruitment, luminescence, 7a,25-OHC stimulated; in the data active = inhibition above about 38%;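 note: enzyme fragment complementation signal reports receptor beta-arrestin coupling in cells; 0% = agonist plus DMSO wells and 100% = wells without agonist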
Target sequence (P32249 whole entry, looked up, the tested form may be a part): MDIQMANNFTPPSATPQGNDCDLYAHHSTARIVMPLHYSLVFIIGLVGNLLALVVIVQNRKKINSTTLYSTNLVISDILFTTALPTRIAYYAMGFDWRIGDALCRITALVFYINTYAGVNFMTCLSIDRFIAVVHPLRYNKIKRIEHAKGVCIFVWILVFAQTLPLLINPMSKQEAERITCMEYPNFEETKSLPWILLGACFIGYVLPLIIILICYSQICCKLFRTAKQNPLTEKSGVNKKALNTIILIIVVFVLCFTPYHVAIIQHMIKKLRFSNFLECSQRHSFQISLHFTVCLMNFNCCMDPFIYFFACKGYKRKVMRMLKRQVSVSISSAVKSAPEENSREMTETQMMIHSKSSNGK
* hit, by the source's call; · = no result given.

SMILES	SKKanGAS inh	TIM10 inh	PfHsp90 yeast 2	tim10-1 inh	tim23-1 inh	EBI2 block
O=C(Nc1ccon1)Nc1cccc(Cl)c1Cl	2.6	26.4	-12.9	28.2	42.4	-21.9
CC(C)(C)n1nnnc1C(c1cccs1)N1CCCC2(CCCCC2)C1 (stereo not drawn)	17.9	22.0	-3.9	38.0	31.7	19.3
CC(=O)c1cccc(OC(=O)c2ccc3c(=O)n4c(nc3c2)CCC4)c1	53.6*	-4.0	-87.6	23.6	14.8	2.1
O=C(/C(=C/O)N=Nc1cccc(C(F)(F)F)c1)c1ccccc1	-2.5	28.0	108.2*	24.2	28.9	-2.0
O=C(CNc1cccc2ccccc12)N/N=C/c1ccc([N+](=O)[O-])o1	131.4*	-128.8	-16.6	-40.5	-6.8	13.5
CN(CCc1ccccc1)c1cc2c(c3c1ccn3C)C1CCC2O1 (stereo not drawn)	·	·	·	·	·	-3.6
CCCNC(=O)Nc1cc(OC)c(OC)cc1Cc1nccc2cc(OC)c(OC)cc12	-1.5	2.5	-5.7	2.0	7.3	-6.3
CCCCN(CCCC)C(=S)N/N=C/c1c(C)[nH]n(-c2ccccc2)c1=O	88.2*	25.9	-16.9	19.1	9.8	48.9*
CC(C)(Oc1ccc(Cl)cc1)C(=O)NC1=NN(c2ccccc2)C(=O)C1	94.5*	13.4	11.1	27.3	45.3	5.4
COc1ccc(C(=O)c2oc3ccccc3c2NC(C)=O)cc1	2.1	7.6	·	24.3	26.7	10.8
O=C(Nc1ccc2c(c1)OCCO2)c1ccc(Br)s1	1.3	·	-6.9	·	·	3.4
Oc1c(Br)cc(Br)cc1/C=N/Nc1ccc(Cl)nn1	84.3*	·	-1.7	·	·	-3.5
Cc1ccc(C(=O)Nc2scc(-c3ccccc3)c2C(=O)O)o1	20.7	18.4	·	5.9	4.5	-1.8
CCOC(=S)SCC(=O)Nc1nc(-c2ccc(Br)cc2)cs1	9.7	-5.5	-13.3	9.7	3.5	69.1*
CCOC(=O)c1ccc(NC(=O)c2nc[nH]c2C(=O)NCCCCNC(=O)c2[nH]cnc2C(=O)Nc2ccc(C(=O)OCC)cc2)cc1	·	0.2	-15.3	9.7	12.5	-24.4
Cc1nc2c(c(=O)n1CCC1=CCCCC1)c1nc3ccccc3nc1n2/N=C/c1ccco1	39.5	10.1	-4.0	-6.4	4.0	24.4
CCc1ccc(N=C2NC(=O)/C(=C/c3cc(OC)c(O)c(OC)c3)S2)cc1	59.0*	4.6	5.9	-0.4	22.8	14.6
C=C(C)COc1ccc(-c2[nH]ncc2-c2ccc(OC)cc2)c(O)c1	74.8*	0.9	21.8	0.6	28.6	18.7
COc1ccc(N2CC(C(=O)Nc3ccc([N+](=O)[O-])cc3Br)CC2=O)cc1 (stereo not drawn)	3.8	-15.2	9.7	10.3	22.1	4.3
COc1ccc(/C=C/c2nc3cc(-c4ccccc4)ccc3o2)cc1O	88.1*	23.2	-18.2	6.0	32.9	39.4
Cc1ccn2c(Nc3ccccc3C)c(-c3ccccn3)nc2c1	95.5*	38.6	-5.7	3.7	46.4	1.3
Cc1[nH][nH]c(=O)c1C(c1c(C)[nH][nH]c1=O)c1cn(Cc2ccc(Cl)c(Cl)c2)c2ccccc12	68.7*	·	7.5	·	·	31.5
CC(=O)c1c(C)[nH]c(C(=O)CSc2nc3ccc(C)cc3[nH]2)c1C	-9.0	1.3	-2.8	-11.9	-13.5	11.1
CC(C)(C)OC(=O)[C@H](Cc1ccccc1)NC(=O)c1[nH]cnc1C(=O)Nc1cccc(Cl)c1	72.2*	24.3	8.9	28.1	11.8	-41.0
COc1cccc(/C=C/C(=O)OCC(=O)Nc2nnc(-c3ccccc3)o2)c1	62.6*	-6.8	·	10.2	1.8	6.2
SMILES	SKKanGAS inh	TIM10 inh	PfHsp90 yeast 2	tim10-1 inh	tim23-1 inh	EBI2 block
CCn1cc(C(=O)NC(=S)Nc2ccccc2Br)cn1	51.4*	21.0	0.7	17.5	49.9	3.3
CC(Oc1cccc(Cl)c1)C(=O)Nc1ccccc1N1CCCCC1 (stereo not drawn)	73.2*	-4.9	16.5	-22.0	-3.6	21.8
COc1cc(CC(=O)OCC(=O)NCc2ccco2)cc(OC)c1OC	·	-10.5	-36.4	-10.4	-8.0	-3.1
O=C(C=Cc1ccccc1)c1ccc([N+](=O)[O-])cc1	·	·	-19.0	·	·	6.7
CCOC(=O)c1cc2cc(OCc3ccccc3)ccc2nc1C	-0.3	-0.2	118.4*	-73.8	-40.2	22.7
Cc1cc(F)ccc1NC(=O)c1ccc(NS(=O)(=O)c2cccs2)cc1	·	·	·	·	·	-3.4
Cc1nn(Cc2ccccc2Cl)c2sc(C(=O)Nc3ccccc3N3CCOCC3)cc12	60.2*	21.9	6.0	17.9	3.8	32.2
COc1ccc(-c2nc(/C=C3\C(C)=Nc4ccccc43)c(O)o2)cc1	58.3*	21.7	-1.9	30.0	22.5	3.9
COc1ccc(C(C(=O)NC(C)(C)C)n2c(-c3ccc(C(F)(F)F)cc3)nc3ccccc32)cc1 (stereo not drawn)	·	·	·	·	·	10.7
Cc1csc(NC(=O)c2ccc(C)c(S(=O)(=O)N3CCCCC3)c2)n1	2.2	9.1	·	23.9	25.8	3.4
COc1ccc(C(CNC(=O)C(CC(C)C)NS(=O)(=O)c2ccc(C)cc2)N2CCOCC2)cc1 (stereo not drawn)	-13.0	23.5	21.3	-3.4	24.7	6.7
CCOC(=O)C1CCN(C(=O)c2ccc3c(=O)n4nc(Nc5cc(C)ccc5C)sc4nc3c2)CC1	49.5*	12.3	-15.5	25.0	19.7	12.7
CC(C)(C)[C@@H]1CCC(=O)N(CC[C@H](Sc2ccccc2)c2ccccc2)CC1	79.1*	26.3	-2.5	27.1	23.5	19.7
CN(C)c1ccc(/C=C/c2ccc3c4ccccc4ccc3[n+]2-c2ccccc2)cc1	·	·	·	·	·	45.5*
O=C(N/N=C/c1ccccn1)c1ccc(Br)cc1	-2.6	3.0	24.5	-12.8	-37.8	-7.2
Cc1cc(C)cc(NC(=S)NCCSc2ccc(Cl)cc2)c1	49.8*	27.2	-49.3	30.4	24.1	30.4
Cc1nc(-c2cccc(NC(=O)c3ccc(-n4cccn4)cc3)c2)cs1	·	-5.5	-5.0	8.0	18.2	1.0
O=C(c1ccc(F)cc1)N1CCC2(CC1)NCCc1[nH]cnc12	-1.6	0.2	8.7	-8.4	-6.2	-1.0
O=C(OCc1ccccc1)c1ccccc1O	·	7.3	·	-14.3	-7.8	·
COc1cccc(Nc2nc(N)nc(-c3oc4ccccc4c3C)n2)c1	6.6	14.6	13.6	17.8	7.6	12.2
O=C(O)/C=C/c1cn(-c2ccccc2)nc1-c1ccccc1	0.2	1.1	-7.2	14.7	16.2	6.4
COc1ccc(C(=O)NC(=S)NNC(=O)c2ccccc2O)cc1	101.7*	-4.2	10.9	6.6	10.7	0.1
O=S(=O)(c1ccc(NC(=S)Nc2ccccc2)cc1)N1CCOCC1	7.5	4.3	-19.0	13.9	25.9	-10.5
O=C(O)CCCN1C(=O)/C(=C\C(Cl)=C\c2ccccc2)SC1=S	65.4*	·	40.2	·	·	1.4
O=C(COC(=O)Cn1c(C(F)(F)F)nc2ccccc21)Nc1ccc2c(c1)OCCO2	1.8	-7.9	2.6	10.6	9.4	-10.0

High-throughput results from PubChem.
